Most compounds without a hit are left out; they make up all but 3.8% or so of the library.
ATXN viability = reduces viability in counter-screen for ATXN expression inhibitors; S2 cells (HEK-293 line with an ATXN2-luciferase reporter) viability, CellTiter-Fluor protease fluorescence, 24 h; Potency, µM (series often up to 56.7 µM), actives largely listed as cytotoxic; 400,000 tested, 0.49% active; also: nearly all actives have a fitted effect of over 40% in size
HT1080-NT tox = kills 2HG-producing HT-1080-NT fibrosarcoma cells | Potency, µM (highest dose often 46.1 µM), most hits filed as cytotoxic | HT-1080-NT fibrosarcoma viability, CellTiter-Glo ATP luminescence, 48 h | AID 686970 | 360,000 tested, 1.6% active;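 also: NT is the 2HG producing partner of a matched IDH1 knockdown line; nearly all actives have a fitted effect of over 55% in size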
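Read-out is CellTiter-Glo luminescence after 10 minutes at room temperature, following 48 hours' compound treatment of HT-1080-NT cells (750 cells/well, RPMI, 5% FBS, 37 degrees C).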
HepG2 tox-1 = counter-screen for TGF-b inhibitors: cytotoxicity in HepG2 cells; Potency, µM (titrated, usually from 46.1 µM), usual class: cytotoxic; 410,000 tested, 0.76% active; HepG2 CAGA-GFP viability, ATP luminescence, 18 h
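CellTiter-Glo luminescence gave cytotoxicity after 18 hours at 37 degrees C. The cells were HepG2 CAGA-GFP in 1% FBS DMEM, stimulated with 500 pg/mL TGF-beta after compound addition. %Activity was normalised to no-cell wells (complete cell-killing) and DMSO (no toxicity), and curves were fitted and classified.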
TGFb inhibitor = TGF-b pathway inhibition. 410,000 tested, 1.2% active. HepG2 CAGA-GFP TGF-b/SMAD3 reporter, GFP fluorescence, 18 h; TGF-beta stimulated, 500 pg/mL final. Potency, µM (series often up to 46.1 µM), most hits filed as inhibitors. AID 588855; also: nearly all actives have a fitted effect of over 65% in size
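First, reporter cells (HEPG2 CAGA-GFP) rested 2 h at 37 degrees C. Next, compounds were pinned in and TGF-beta added to 500 pg/mL final. After 18 h, GFP was imaged per cell and summed per well.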
HT1080 IDH1KD tx = kills HT-1080 cells with IDH1 knockdown; HT-1080 IDH1 knockdown viability, ATP luminescence, 48 h; Potency, µM (top dose mostly 46.1 µM), actives largely listed as cytotoxic; 360,000 tested, 2% active; AID 686971
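IDH1KD HT-1080 cells, 750/well, RPMI + 5% FBS; compound pinned after 2 h settling; 48 h, 37 °C; CellTiter-Glo luminescence; % activity normalised to DMSO and no-cell wells; curves fitted, classed by r2 and efficacy.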
ATXN2 expr inh = reduces ATXN2 reporter expression in HEK-293 cells. HEK-293 ATXN2-luciferase reporter, luminescence, 24 h. Potency, µM (titrated, usually from 57 µM), usual class: inhibitors. 360,000 tested, 0.72% active. AID 1745845; also: nearly all actives have a fitted effect of over 55% in size
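ATXN2-luciferase reporter cells (luciferase flanked by upstream and downstream ATXN2 gene portions) were treated 24 h at 37 °C with compounds at up to 57 uM. SteadyGlo luminescence gave expression; GF-AFC fluorescence gave viability.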
TGFb confirm = TGF-b pathway inhibition, cherry-pick retest; shares compounds with TGFb inhibitor; AID 720534; HepG2 CAGA-GFP TGF-b reporter, GFP fluorescence, 18 h; cells stimulated with TGF-beta, 500 pg/mL; Potency, µM (series often up to 46.1 µM), usual class: inhibitors; 1,600 tested, 63% active; also: nearly all actives have a fitted effect of over 65% in size
HepG2 tox-2 = toxic to HepG2 cells in TGF-b counterscreen; shares compounds with TGFb inhibitor; HepG2 CAGA-GFP viability, ATP luminescence, 18 h; cells stimulated with TGF-beta, 500 pg/mL; Potency, µM (series often up to 46.1 µM), hits mostly inhibitors; 1,600 tested, 27% active; also: nearly all actives have a fitted effect of over 70% in size
TGFb CCL64 inh = blocks TGF-b signaling in CCL64 reporter cells. shares compounds with TGFb inhibitor. CCL64 CAGA-GFP reporter, TGF-b stimulated, GFP fluorescence, 18 h. Potency, µM (series often up to 46.1 µM), hits mostly inhibitors. 1,600 tested, 41% active; also: nearly all actives have a fitted effect of over 65% in size
COP TGFb inh = blocks TGF-b signaling in HepG2 COP reporter; shares compounds with TGFb inhibitor; HepG2 COP-GFP TGF-b reporter, GFP fluorescence, 18 h; cells stimulated by added recombinant TGF-beta; Potency, µM (highest dose often 46.1 µM), actives largely listed as inhibitors; 1,600 tested, 3% active; also: nearly all actives have a fitted effect of over 70% in size
Of the large screens only hits and unclear results are named; the others gave an inactive call (follow-up assays come after a bar, where shown). Calls follow the shape of the dose curve; as a rule, active = well fitted curve in the direction sought with a large enough effect; inconclusive = small, poorly fitted or top-dose-only effect, or another doubt; inactive = no such curve, though single readings can be large; an effect the other way counts as inactive or inconclusive.

O=C1C=CC[C@@H]2[C@H]3CCCN4CCC[C@@H](CN12)[C@@H]34	ATXN2 expr inh 1.53µM (no result: ATXN viability, HT1080-NT tox, HepG2 tox-1, TGFb inhibitor, HT1080 IDH1KD tx)
COc1ccc2c(c1OC)CN1CCc3cc4c(cc3[C@H]1C2)OCO4	ATXN viability inconclusive, TGFb inhibitor inconclusive
COc1cccc(OC)c1-c1nn2c(-c3n[nH]c4c3CCC4)nnc2s1	TGFb inhibitor inconclusive (no result: ATXN viability, HT1080-NT tox, HT1080 IDH1KD tx, ATXN2 expr inh)
C=CCn1c(O)c(C(CC)=NCc2cc(OC)cc(OC)c2)c(=O)[nH]c1=O	HT1080-NT tox 23.1µM, HT1080 IDH1KD tx 23.1µM
O=C(Nc1ccc(Cl)c(C(F)(F)F)c1)C1CCCN(S(=O)(=O)c2cccc3cccnc23)C1 (centres undefined)	TGFb inhibitor inconclusive (no result: ATXN viability, HT1080-NT tox, HT1080 IDH1KD tx, ATXN2 expr inh)
CCC1CN2CCc3cc(OC)c(OC)cc3C2CC1CC1NCCc2c1[nH]c1ccc(O)cc21 (centres undefined)	ATXN viability inconclusive, HT1080-NT tox 0.411µM, TGFb inhibitor 0.0891µM, HT1080 IDH1KD tx 0.184µM, ATXN2 expr inh 0.0075µM | TGFb confirm 0.0184µM | HepG2 tox-2 1.03µM | TGFb CCL64 inh 0.0366µM | COP TGFb inh inactive
C[n+]1c2cc(N)ccc2cc2ccc(N)cc21	HT1080-NT tox 2.31µM, HT1080 IDH1KD tx 2.31µM, ATXN2 expr inh 3.16µM (no result: ATXN viability)
CS(=O)(=O)Nc1ccccc1C(=O)Nc1cc(Cl)cc(Cl)c1	ATXN viability inconclusive, HT1080-NT tox inconclusive, TGFb inhibitor 7.08µM, HT1080 IDH1KD tx 11.2µM, ATXN2 expr inh 22.4µM | TGFb confirm 7.31µM | HepG2 tox-2 inconclusive | TGFb CCL64 inh 8.2µM | COP TGFb inh inactive
COc1ccc(CNC(=O)C(CC(C)C)NS(=O)(=O)c2ccc3c(c2)oc(=O)n3C)cc1 (centres undefined)	TGFb inhibitor inconclusive (no result: HT1080-NT tox, HT1080 IDH1KD tx)
ClCCN(CCCl)c1ccc(C=Nc2ccc(/C=C/c3ccncc3)cc2)cc1	none (no result: ATXN viability, HT1080-NT tox, HT1080 IDH1KD tx, ATXN2 expr inh)
CNc1ccc2oc(C[C@H]3O[C@@]4(CC[C@H]3C)O[C@H]([C@H](C)C(=O)c3ccc[nH]3)[C@H](C)C[C@H]4C)nc2c1C(=O)O	ATXN viability 7.08µM, HT1080-NT tox 1.46µM, HepG2 tox-1 7.08µM, TGFb inhibitor 5.01µM, HT1080 IDH1KD tx 2.06µM, ATXN2 expr inh 8.91µM | TGFb confirm 2.06µM | HepG2 tox-2 1.46µM | TGFb CCL64 inh 1.03µM | COP TGFb inh 6.51µM
O=c1[nH]c2ccccc2n1C1CCN(C(c2ccccc2OC(F)(F)F)c2nnnn2Cc2ccccc2)CC1 (centres undefined)	ATXN viability 10µM, HT1080-NT tox 25.9µM, TGFb inhibitor 11.2µM, HT1080 IDH1KD tx inconclusive, ATXN2 expr inh 17.8µM
Cc1cccc(C)c1-n1nnnc1C(c1cccc2ccccc12)N1CCC(n2c(=O)[nH]c3ccccc32)CC1 (centres undefined)	none
C=CCn1c(O)c(C(CC)=NCc2ccc3c(c2)OCO3)c(=O)[nH]c1=O	none

Screening data as filed in PubChem.
